# Records with an inconclusive call do not appear. Unmarked numbers belong to inactive results. Calls of active or inactive are those of the source. Calls come from the whole dose curve; as a rule, active = well fitted curve in the direction sought with a large enough effect; inconclusive = small, poorly fitted or top-dose-only effect, or another doubt; inactive = no such curve, though single readings can be large; an effect the other way counts as inactive or inconclusive.
# Assay: qHTS of pediatric cancer cell lines to identify multiple opportunities for drug repurposing: Confirmatory screen for SJ-GBM2 cells (AID 1347116); note: nearly all actives have a fitted effect of over 60% in size;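 for activity change, negative = cytotoxic: plate controls were DMSO for no effect and bortezomib for full effect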
# Settings: SJ-GBM2 glioblastoma cells, viability; series mostly up to 45.9 µM; activity change, negative = cytotoxic: at the top concentration
# In short: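 Viability measured as metabolically active cells via CellTiter-Glo luminescence following 48 hours of compound exposure, 11-point dilutions in confirmatory testing. 500-1,000 cells/well plated 5 hours before dosing; controls were DMSO and 2.3 µM bortezomib.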
# Potency is the fitted concentration of half-maximal effect.
Compound,Potency,"activity change, negative = cytotoxic [%]"
CC[C@@]1(O)C(=O)OCc2c1cc1n(c2=O)Cc2c-1nc1ccccc1c2/C=N/OC(C)(C)C,0.0928 µM (active),–
Cc1ccc(C(=O)Oc2ccc(C(O)CNC(C)(C)C)cc2OC(=O)c2ccc(C)cc2)cc1 (stereo not drawn),–,-28.3
CO[C@@H]1[C@@H](OC)[C@H](C)[C@@](O)(CC(=O)O)O[C@H]1[C@H](C)[C@H]1O[C@@]2(CC[C@@](C)([C@H]3CC[C@@](C)([C@@H]4O[C@@H]([C@H]5O[C@](C)(O)[C@H](C)C[C@@H]5C)C[C@@H]4OC4C[C@H](OC)[C@@H](OC)[C@H](C)O4)O3)O2)C[C@H](O)[C@H]1C (stereo partly drawn),7.37 µM (active),–
Nc1ccc2cc3ccc(N)cc3nc2c1,5.85 µM (active),–

# Assay: qHTS of pediatric cancer cell lines to identify multiple opportunities for drug repurposing: Confirmatory screen for BT-37 cells (AID 1347117); note: nearly all actives have a fitted effect of over 55% in size;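 for activity change, negative = cytotoxic: plate controls were DMSO for no effect and bortezomib for full effect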
# Settings: BT-37 pediatric cancer cells, viability; series mostly up to 45.9 µM; activity change, negative = cytotoxic: at the top concentration
# In short: (§1)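 Viability after 48 h compound treatment at 37C, 500-1,000 cells/well, read as ATP luminescence with CellTiter-Glo. Primary screens used 11-point (MIPE, 0.78 nM-46 µM) or 8-point (NPC, 0.59 nM-46 µM) final concentrations; follow-up screens used 11-point dilutions.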
Compound,Potency,"activity change, negative = cytotoxic [%]"
CC[C@@]1(O)C(=O)OCc2c1cc1n(c2=O)Cc2c-1nc1ccccc1c2/C=N/OC(C)(C)C,9.3 nM (active),–
Cc1ccc(C(=O)Oc2ccc(C(O)CNC(C)(C)C)cc2OC(=O)c2ccc(C)cc2)cc1 (stereo not drawn),–,-13.4
CO[C@@H]1[C@@H](OC)[C@H](C)[C@@](O)(CC(=O)O)O[C@H]1[C@H](C)[C@H]1O[C@@]2(CC[C@@](C)([C@H]3CC[C@@](C)([C@@H]4O[C@@H]([C@H]5O[C@](C)(O)[C@H](C)C[C@@H]5C)C[C@@H]4OC4C[C@H](OC)[C@@H](OC)[C@H](C)O4)O3)O2)C[C@H](O)[C@H]1C (stereo partly drawn),522 nM (active),–
COc1c(C)c2c(c(O)c1C/C=C(\C)CCC(=O)OCCN1CCOCC1)C(=O)OC2,1310 nM (active),–
CC(=O)O[C@@H]1C(=O)O[C@@H]2[C@H]1OC(=O)[C@@H]2OC(C)=O,–,-15.3
Nc1ccc2cc3ccc(N)cc3nc2c1,11700 nM (active),–

# Assay: qHTS of pediatric cancer cell lines to identify multiple opportunities for drug repurposing: Confirmatory screen for TC32 cells (AID 1347118);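 note: cells exposed to compound for 48 h before the read; nearly all actives have a fitted effect of over 65% in size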
# Settings: TC32 Ewing sarcoma cells viability qHTS; series mostly up to 45.9 µM; activity change, negative = cytotoxicity: at the top concentration
# In short: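 Measured quantity: luminescence from CellTiter-Glo, reflecting metabolically active TC32 cells following 48 h of compound. Curves came straight from multi-point titrations, with 8 or 11 points in primary and 11 in confirmatory screening.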
row,Compound,Potency
1,CC[C@@]1(O)C(=O)OCc2c1cc1n(c2=O)Cc2c-1nc1ccccc1c2/C=N/OC(C)(C)C,0.0052 µM (active)
2,Cc1ccc(C(=O)Oc2ccc(C(O)CNC(C)(C)C)cc2OC(=O)c2ccc(C)cc2)cc1 (stereo not drawn),5.22 µM (active)
3,CO[C@@H]1[C@@H](OC)[C@H](C)[C@@](O)(CC(=O)O)O[C@H]1[C@H](C)[C@H]1O[C@@]2(CC[C@@](C)([C@H]3CC[C@@](C)([C@@H]4O[C@@H]([C@H]5O[C@](C)(O)[C@H](C)C[C@@H]5C)C[C@@H]4OC4C[C@H](OC)[C@@H](OC)[C@H](C)O4)O3)O2)C[C@H](O)[C@H]1C (stereo partly drawn),2.08 µM (active)
4,COc1c(C)c2c(c(O)c1C/C=C(\C)CCC(=O)OCCN1CCOCC1)C(=O)OC2,1.47 µM (active)
5,Nc1ccc2cc3ccc(N)cc3nc2c1,9.27 µM (active)

# Assay: qHTS of pediatric cancer cell lines to identify multiple opportunities for drug repurposing: Confirmatory screen for MG 63 (6-TG R) cells (AID 1347119); note: nearly all actives have a fitted effect of over 55% in size;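 for activity change, negative = cytotoxicity: plate controls were DMSO neutral control for no effect and bortezomib for full effect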
# Settings: MG-63 (6-TG resistant) osteosarcoma viability; series mostly up to 45.9 µM; activity change, negative = cytotoxicity: at the top concentration
# In short: as §1
Compound,Potency,"activity change, negative = cytotoxicity [%]"
CC[C@@]1(O)C(=O)OCc2c1cc1n(c2=O)Cc2c-1nc1ccccc1c2/C=N/OC(C)(C)C,18.5 nM (active),–
Cc1ccc(C(=O)Oc2ccc(C(O)CNC(C)(C)C)cc2OC(=O)c2ccc(C)cc2)cc1 (stereo not drawn),–,-27.4
CO[C@@H]1[C@@H](OC)[C@H](C)[C@@](O)(CC(=O)O)O[C@H]1[C@H](C)[C@H]1O[C@@]2(CC[C@@](C)([C@H]3CC[C@@](C)([C@@H]4O[C@@H]([C@H]5O[C@](C)(O)[C@H](C)C[C@@H]5C)C[C@@H]4OC4C[C@H](OC)[C@@H](OC)[C@H](C)O4)O3)O2)C[C@H](O)[C@H]1C (stereo partly drawn),522 nM (active),–
COc1c(C)c2c(c(O)c1C/C=C(\C)CCC(=O)OCCN1CCOCC1)C(=O)OC2,–,-18.1
CC(=O)O[C@@H]1C(=O)O[C@@H]2[C@H]1OC(=O)[C@@H]2OC(C)=O,–,-18.4
Nc1ccc2cc3ccc(N)cc3nc2c1,23300 nM (active),–

# Assay: qHTS of pediatric cancer cell lines to identify multiple opportunities for drug repurposing: Confirmatory screen for control Hh wild type fibroblast cells (AID 1347121); note: nearly all actives have a fitted effect of over 70% in size;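 for activity, negative = cytotoxic: plate controls were DMSO for no effect and bortezomib for full effect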
# Settings: viability qHTS; series mostly up to 45.9 µM; activity, negative = cytotoxic: at the top concentration
# In short: as §1
Compound,"activity, negative = cytotoxic [%]",Potency
Cc1ccc(C(=O)Oc2ccc(C(O)CNC(C)(C)C)cc2OC(=O)c2ccc(C)cc2)cc1 (stereo not drawn),-1.58,–
CO[C@@H]1[C@@H](OC)[C@H](C)[C@@](O)(CC(=O)O)O[C@H]1[C@H](C)[C@H]1O[C@@]2(CC[C@@](C)([C@H]3CC[C@@](C)([C@@H]4O[C@@H]([C@H]5O[C@](C)(O)[C@H](C)C[C@@H]5C)C[C@@H]4OC4C[C@H](OC)[C@@H](OC)[C@H](C)O4)O3)O2)C[C@H](O)[C@H]1C (stereo partly drawn),–,8.27 µM (active)
COc1c(C)c2c(c(O)c1C/C=C(\C)CCC(=O)OCCN1CCOCC1)C(=O)OC2,14.5,–
CC(=O)O[C@@H]1C(=O)O[C@@H]2[C@H]1OC(=O)[C@@H]2OC(C)=O,3.18,–

# Assay: qHTS of pediatric cancer cell lines to identify multiple opportunities for drug repurposing: Confirmatory screen for U-2 OS cells (AID 1347122); note: nearly all actives have a fitted effect of over 65% in size
# Settings: U-2 OS osteosarcoma cell viability; series mostly up to 45.9 µM; activity change, negative = cytotoxicity: at the top concentration
# In short: as §1
row,Compound,Potency
1,CO[C@@H]1[C@@H](OC)[C@H](C)[C@@](O)(CC(=O)O)O[C@H]1[C@H](C)[C@H]1O[C@@]2(CC[C@@](C)([C@H]3CC[C@@](C)([C@@H]4O[C@@H]([C@H]5O[C@](C)(O)[C@H](C)C[C@@H]5C)C[C@@H]4OC4C[C@H](OC)[C@@H](OC)[C@H](C)O4)O3)O2)C[C@H](O)[C@H]1C (stereo partly drawn),329 nM (active)
2,COc1c(C)c2c(c(O)c1C/C=C(\C)CCC(=O)OCCN1CCOCC1)C(=O)OC2,185 nM (active)
3,Nc1ccc2cc3ccc(N)cc3nc2c1,9270 nM (active)
